# Data from PubChem BioAssay.
# Several values for one entry are separate records, joined by “and”; a condition that tells them apart may be missing. Equal entries are not always repeated.
# Test: sensitizers of A549 cells to miR-34 induction, primary screen, imaging, A549 dox-inducible miR-34, nuclei and caspase counts (AID 1347080); note: test concentration not given here
# Details: A549 miR-34 inducible, Hoechst nuclei count, 48 h; measured here: relative caspase fold change +Dox/-Dox
row,SMILES,fold change
1,CCCCCCCCCCCCCCP(=O)(O)O,0.729
2,CCCCCCCC/C=C\CCCCCCCC(=O)NCC(=O)O,0.739
3,CCCCCCCCCCCCCCCC(=O)N[C@H]1CCOC1=O,1.15
4,CCCCC[C@H](O)/C=C/[C@H]1C=CC(=O)[C@H]1C/C=C\CCCC(=O)O,1.6
5,CCCCC[C@H](O)C/C=C1/C(=O)C[C@H](O)[C@@H]1C/C=C\CCCC(=O)O,1.09
6,CCCCC[C@H](O)/C=C/[C@H]1C=CC(=O)[C@H]1CCCCCCC(=O)O,1.97
7,COc1cc(/C=C/C(=O)N2CCCCCC2)cc(OC)c1OC,0.988
8,CCCCCCCCCCCCCCCCCCCCCCCC(=O)NCCS(=O)(=O)O,0.331
9,CC(C)OC(=O)CCC/C=C\C[C@@H]1[C@@H](/C=C/[C@@H](O)CCc2ccccc2)[C@H](O)C[C@@H]1O,1.39
10,Cc1ccccc1C#Cc1ccc(CCC(=O)O)cc1,1.21
11,CCCCC/C=C\C/C=C\C/C=C\C/C=C\CCCC(=O)OCc1ccsc1,1.02
12,CCCCC/C=C\C/C=C\C/C=C\C/C=C\CCCC(=O)O[C@H](COCCCCCCCCCCCCCCCC)COP(=O)([O-])OCC[N+](C)(C)C,1.77 and 0.976
13,COC(=O)CCC[C@H](O)[C@H](O)CO,0.845
14,CS(=O)(=O)NC(=O)CCCCCCCCCC=C(Br)Br,1.19
15,CCCCC/C=C\C/C=C\CC/C=C\CCCC(=O)OC,0.414
16,COc1ccc2c(c1)c(CC(=O)NCCc1ccccc1)c(C)n2C(=O)c1ccc(Cl)cc1,0.638
17,c1ccc2c(NCCCCCCCNc3c4c(nc5ccccc35)CCCC4)c3c(nc2c1)CCCC3,0.663
